About 410 targets per protein were measured; listed, in parts, are those with the strongest signals and a random draw of the rest.
How the values were obtained:
Assay in all cases: glycan array binding signal (z-score within array); higher = stronger binding
Conditions in all cases: glycan notation: IUPAC condensed, linker removed
[1] = biological target: Fuc(a1-2)Gal(b1-3)GalNAc(b1-3)Gal
Outline: (§1)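 The Consortium for Functional Glycomics database supplied 3228 glycan arrays, of which those lacking an available protein sequence were dropped. The binding signal, a within-array Z-score, was averaged across arrays of the same protein sequence and across linkers. Negative scores can be read as non-binding.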

[2] = biological target: Fuc(a1-2)Gal(b1-3)GalNAc(b1-3)Gal(b1-4)Glc
Outline: as §1

[3] = biological target: Fuc(a1-2)Gal(b1-4)[Fuc(a1-3)]GlcNAc
Outline: as §1

Fuc(a1-3)GlcNAc = biological target: Fuc(a1-3)GlcNAc
Outline: as §1

[4] = biological target: Gal(b1-3)GalNAc(b1-3)Gal(b1-4)GlcNAc
Outline: as §1

[5] = biological target: Gal(b1-4)GlcNAc(b1-2)Man(a1-3)[Gal(b1-4)GlcNAc(b1-2)Man(a1-6)]Man(b1-4)GlcNAc(b1-4)GlcNAc
Outline: as §1

Gal3S6S(b1-4)GlcNAc = biological target: Gal3S6S(b1-4)GlcNAc
Outline: as §1

[6] = biological target: GlcNAc(b1-3)Gal(b1-3)GalNAc
Outline: as §1

GlcNAc(b1-3)Gal(b1-4)Glc = biological target: GlcNAc(b1-3)Gal(b1-4)Glc
Outline: as §1

[7] = biological target: GlcNAc(b1-3)Gal(b1-4)GlcNAc(b1-3)Gal(b1-4)GlcNAc
Outline: as §1

[8] = biological target: GlcNAc(b1-3)[GlcNAc(b1-6)]GlcNAc
Outline: as §1

[9] = biological target: GlcNAc(b1-4)Gal(b1-4)GlcNAc
Outline: as §1

[10] = biological target: Man(a1-2)Man(a1-3)[Man(a1-3)[Man(a1-6)]Man(a1-6)]Man(b1-4)GlcNAc(b1-4)GlcNAc
Outline: as §1

Man(a1-3)[Man(a1-6)]Man = biological target: Man(a1-3)[Man(a1-6)]Man
Outline: as §1

[11] = biological target: Neu5Ac(a2-3)Gal(b1-4)GlcNAc(b1-3)Gal(b1-4)GlcNAc
Outline: as §1

[12] = biological target: Neu5Ac(a2-3)Gal(b1-4)[Fuc(a1-3)]GlcNAc6S
Outline: as §1

Neu5Ac(a2-3)GalNAc = biological target: Neu5Ac(a2-3)GalNAc
Outline: as §1

[13] = biological target: Neu5Ac(a2-3)[GalNAc(b1-4)]Gal(b1-4)Glc
Outline: as §1

[14] = biological target: Neu5Ac(a2-6)Gal(b1-4)GlcNAc(b1-2)Man(a1-3)[Neu5Ac(a2-6)Gal(b1-4)GlcNAc(b1-2)Man(a1-6)]Man(b1-4)GlcNAc(b1-4)GlcNAc
Outline: as §1

[15] = biological target: Neu5Ac(a2-6)Gal(b1-4)GlcNAc6S
Outline: as §1

[16] = biological target: Neu5Ac(a2-8)Neu5Ac(a2-3)Gal(b1-4)Glc
Outline: as §1

[17] = biological target: Fuc(a1-2)Gal(b1-4)GlcNAc(b1-3)Gal(b1-4)GlcNAc(b1-3)Gal(b1-4)GlcNAc
Outline: as §1

[18] = biological target: Fuc(a1-2)[GalNAc(a1-3)]Gal(b1-4)[Fuc(a1-3)]GlcNAc
Outline: as §1

[19] = biological target: Fuc(a1-3)[Gal(b1-4)]GlcNAc(b1-4)Gal(b1-4)[Fuc(a1-3)]GlcNAc(b1-4)Gal(b1-4)[Fuc(a1-3)]GlcNAc
Outline: as §1

[20] = biological target: Fuc(a1-3)[Gal3S(b1-4)]GlcNAc6S
Outline: as §1

Fuc(a1-4)GlcNAc = biological target: Fuc(a1-4)GlcNAc
Outline: as §1

Gal(a1-6)Glc = biological target: Gal(a1-6)Glc
Outline: as §1

[21] = biological target: Gal(b1-3)[Neu5Ac(a2-6)]GalNAc
Outline: as §1

[22] = biological target: Gal(b1-4)GalNAc(b1-3)[Fuc(a1-2)]Gal(b1-4)GlcNAc
Outline: as §1

Gal3S(b1-4)Glc6S = biological target: Gal3S(b1-4)Glc6S
Outline: as §1

Gal3S6S(b1-4)GlcNAc6S = biological target: Gal3S6S(b1-4)GlcNAc6S
Outline: as §1

Gal4S(b1-4)GlcNAc = biological target: Gal4S(b1-4)GlcNAc
Outline: as §1

Gal6S(b1-4)Glc6S = biological target: Gal6S(b1-4)Glc6S
Outline: as §1

[23] = biological target: Man(a1-2)Man(a1-2)Man(a1-3)[Man(a1-2)Man(a1-3)[Man(a1-2)Man(a1-6)]Man(a1-6)]Man(b1-4)GlcNAc(b1-4)GlcNAc
Outline: as §1

[24] = biological target: Man(a1-2)Man(a1-2)Man(a1-6)[Man(a1-3)]Man
Outline: as §1

[25] = biological target: Man(a1-2)Man(a1-3)[Man(a1-6)]Man(a1-6)[Man(a1-2)Man(a1-3)]Man(b1-4)GlcNAc(b1-4)GlcNAc
Outline: as §1

[26] = biological target: Neu5Ac(a2-3)[GalNAc(b1-4)]Gal(b1-4)GlcNAc
Outline: as §1

[27] = biological target: Neu5Ac(a2-8)Neu5Ac(a2-3)[GalNAc(b1-4)]Gal(b1-4)Glc
Outline: as §1

[28] = biological target: Neu5Ac(a2-8)Neu5Ac(a2-8)Neu5Ac(a2-3)Gal(b1-4)Glc
Outline: as §1

[29] = biological target: Neu5Gc(a2-3)Gal(b1-4)GlcNAc
Outline: as §1

Binder	glycan array binding signal (z-score) [1]	glycan array binding signal (z-score) [2]	glycan array binding signal (z-score) [3]	glycan array binding signal (z-score) (Fuc(a1-3)GlcNAc)	glycan array binding signal (z-score) [4]	glycan array binding signal (z-score) [5]	glycan array binding signal (z-score) (Gal3S6S(b1-4)GlcNAc)	glycan array binding signal (z-score) [6]	glycan array binding signal (z-score) (GlcNAc(b1-3)Gal(b1-4)Glc)	glycan array binding signal (z-score) [7]	glycan array binding signal (z-score) [8]	glycan array binding signal (z-score) [9]	glycan array binding signal (z-score) [10]	glycan array binding signal (z-score) (Man(a1-3)[Man(a1-6)]Man)	glycan array binding signal (z-score) [11]	glycan array binding signal (z-score) [12]	glycan array binding signal (z-score) (Neu5Ac(a2-3)GalNAc)	glycan array binding signal (z-score) [13]	glycan array binding signal (z-score) [14]	glycan array binding signal (z-score) [15]	glycan array binding signal (z-score) [16]	glycan array binding signal (z-score) [17]	glycan array binding signal (z-score) [18]	glycan array binding signal (z-score) [19]	glycan array binding signal (z-score) [20]	glycan array binding signal (z-score) (Fuc(a1-4)GlcNAc)	glycan array binding signal (z-score) (Gal(a1-6)Glc)	glycan array binding signal (z-score) [21]	glycan array binding signal (z-score) [22]	glycan array binding signal (z-score) (Gal3S(b1-4)Glc6S)	glycan array binding signal (z-score) (Gal3S6S(b1-4)GlcNAc6S)	glycan array binding signal (z-score) (Gal4S(b1-4)GlcNAc)	glycan array binding signal (z-score) (Gal6S(b1-4)Glc6S)	glycan array binding signal (z-score) [23]	glycan array binding signal (z-score) [24]	glycan array binding signal (z-score) [25]	glycan array binding signal (z-score) [26]	glycan array binding signal (z-score) [27]	glycan array binding signal (z-score) [28]	glycan array binding signal (z-score) [29]
X56-1 (Clostridium perfringens), P26831 (protein) MGSSHHHHHHSSGLVPRGSHMASDPNRIIATYISNRQDAPTGNPDNIFDNNASTELVYKNPNRIDVGTYVGVKYSNPITLNNVEFLMGANSNPNDTMQKAKIQYTVDGREWIDLEEGVEYTMPGAIKVENLDLKVRGVRLIATEARENTWLGVRDINVNKKEDSNSGVEF	0.726	0.136	0.085	-0.245	0.197	5.94	-0.196	0.035	-0.355	-0.172	-0.276	-0.371	-0.387	-0.231	9.11	1.06	-0.264	-0.338	-0.264	-0.039	0.954	–	–	–	–	–	–	–	–	–	–	–	–	–	–	–	–	–	–	–
PEB3 Cj0289c (Campylobacter jejuni), Q9PIK7 (protein) MDVNLYGPGGPHTALKDIANKYSEKTGVKVNVNFGPQATWFEKAKKDADILFGASDQSALAIASDFGKDFNVSKIKPLYFREAIILTQKGNPLKIKGLKDLANKKVRIVVPEGAGKSNTSGTGVWEDMIGRTQDIKTIQNFRNNIVAFVPNSGSARKLFAQDQADAWITWIDWSKSNPDIGTAVAIEKDLVVYRTFNVIAKEGASKETQDFIAYLSSKEAKEIFKKYGWRE	1.6	–	–	–	–	–	–	–	–	–	–	–	–	–	–	–	–	–	–	–	–	-0.33	-0.226	-0.441	0.228	-0.029	1.25	-0.409	-0.381	1.38	2.8	0.039	1.36	-0.256	-0.192	-0.25	-0.332	-0.28	-0.456	-0.272

Reference: the supplement of paper PMC8728848
